PubChem BioAssay
Activity calls are given as the source filed them.

Columns and labels:
[1] = E. coli DRC41 culture turbidity changes, primary screen, E. coli filamentation inducer project, strain DRC41, OD650, 48 h (AID 1152);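 further: E. coli MC1000 strain DRC41 lacking acrAB efflux pump and sulA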; conditions: E. coli DRC41 (acrAB sulA), higher = more signal, called active from +8 up or from −8 down
[2] = small-molecule binders of probe aLefty1, primary screen, biochemical, small-molecule microarray, 635/667 nm fluorescence (AID 1153); conditions: higher = more signal;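 further: score merges spot fluorescence with signal-to-noise ratio from the scanned slide images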
[3] = PSAC antagonists in infected red cells, primary screen, cell-based, P. falciparum Indochina, OD700, 1 h (AID 1154); conditions: P. falciparum Indochina infected RBC osmotic lysis, higher = more signal, called active from +8 up or from −8 down
[4] = PSAC antagonists in infected red cells, primary screen, cell-based, P. falciparum Indochina, OD700, 2 h (AID 1155);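 further: lysis reports solute entry through the parasite surface anion channel PSAC; channel blockers reduce lysis of infected cells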; conditions: P. falciparum Indochina infected erythrocytes, osmotic lysis OD700; higher = more signal, called active from +8 up or from −8 down
[5] = osmotic lysis modulators in infected erythrocytes, primary screen, PSAC antagonist project, cell-based, P. falciparum Indochina, OD700, 3 h (AID 1156); conditions: higher = more signal, called active from +8 up or from −8 down
[6] = PSAC antagonists in infected red cells, primary screen, cell-based, P. falciparum Indochina, OD700, 18 h (AID 1157); conditions: P. falciparum Indochina infected erythrocytes, osmotic lysis OD700, 18 h; higher = more signal, called active from +8 up or from −8 down
[7] = modulators of S6 phosphorylation in cells, primary screen, cell-based, A549, cytoblot, luminescence, serum-stimulated (AID 1158); conditions: A549 phospho-S6 cytoblot, 5 h, higher = more signal;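 further: serum-stimulated A549 lung adenocarcinoma cells; signal is phosphorylated S6 detected by cytoblot immunostaining with HRP secondary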
[8] = target: NADPH oxidase 2 (Homo sapiens) (UniProt P04839); assay: NOX2-dependent H2O2 signal modulators, primary screen, NOX inhibitor project, cell-based, HEK293-NOX2, PMA-stimulated, Amplex Red fluorescence (AID 1159); conditions: 45 min, higher = more signal, called active from +8 up or from −8 down; further: test concentration not given here
NADPH oxidase 2 (Homo sapiens), sequence (P04839 whole entry, looked up): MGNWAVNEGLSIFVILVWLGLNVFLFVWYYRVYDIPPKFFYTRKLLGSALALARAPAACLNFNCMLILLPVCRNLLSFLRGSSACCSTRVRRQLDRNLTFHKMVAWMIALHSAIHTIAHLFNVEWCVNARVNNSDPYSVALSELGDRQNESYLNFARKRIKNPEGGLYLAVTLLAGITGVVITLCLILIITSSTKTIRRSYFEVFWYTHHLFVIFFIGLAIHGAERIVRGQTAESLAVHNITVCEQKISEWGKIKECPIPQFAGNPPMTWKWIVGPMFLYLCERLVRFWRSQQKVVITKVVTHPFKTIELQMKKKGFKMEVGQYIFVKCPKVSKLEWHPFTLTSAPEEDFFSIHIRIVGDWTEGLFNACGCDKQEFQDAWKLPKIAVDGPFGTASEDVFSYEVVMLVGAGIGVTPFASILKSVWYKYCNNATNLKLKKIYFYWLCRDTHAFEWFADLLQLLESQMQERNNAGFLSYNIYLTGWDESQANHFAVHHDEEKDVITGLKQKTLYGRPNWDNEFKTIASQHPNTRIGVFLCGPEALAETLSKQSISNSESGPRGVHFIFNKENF

[9] = target: NADPH oxidase 4 (Homo sapiens) (UniProt Q9NPH5); assay: NOX4-dependent H2O2 signal modulators, primary screen, NOX inhibitor project, cell-based, HEK293-NOX4, tetracycline-induced, Amplex Red fluorescence (AID 1160); conditions: 45 min, higher = more signal, called active from +8 up or from −8 down
NADPH oxidase 4 (Homo sapiens), sequence (Q9NPH5 whole entry, looked up): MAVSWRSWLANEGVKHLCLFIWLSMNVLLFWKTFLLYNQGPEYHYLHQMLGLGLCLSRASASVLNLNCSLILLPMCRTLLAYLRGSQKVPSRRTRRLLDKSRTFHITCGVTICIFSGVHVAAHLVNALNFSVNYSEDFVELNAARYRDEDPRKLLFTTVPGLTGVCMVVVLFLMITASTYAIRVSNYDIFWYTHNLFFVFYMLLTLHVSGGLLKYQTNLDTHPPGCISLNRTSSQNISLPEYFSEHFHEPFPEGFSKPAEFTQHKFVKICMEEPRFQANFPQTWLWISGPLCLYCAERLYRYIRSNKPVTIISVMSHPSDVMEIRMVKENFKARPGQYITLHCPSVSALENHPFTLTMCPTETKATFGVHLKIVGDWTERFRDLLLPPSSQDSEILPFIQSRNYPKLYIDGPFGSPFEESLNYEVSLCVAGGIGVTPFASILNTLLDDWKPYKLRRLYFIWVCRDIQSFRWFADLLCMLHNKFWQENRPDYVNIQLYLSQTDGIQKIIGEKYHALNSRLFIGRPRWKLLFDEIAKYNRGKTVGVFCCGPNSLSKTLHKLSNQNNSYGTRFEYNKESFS

[10] = target: NADPH oxidase 5 (Homo sapiens) (UniProt Q96PH1); assay: NOX5-dependent H2O2 signal modulators, primary screen, NOX inhibitor project, cell-based, HEK293-NOX5, Amplex Red fluorescence (AID 1161); conditions: HEK293-NOX5, ionomycin, 45 min, higher = more signal
NADPH oxidase 5 (Homo sapiens), sequence (Q96PH1 whole entry, looked up): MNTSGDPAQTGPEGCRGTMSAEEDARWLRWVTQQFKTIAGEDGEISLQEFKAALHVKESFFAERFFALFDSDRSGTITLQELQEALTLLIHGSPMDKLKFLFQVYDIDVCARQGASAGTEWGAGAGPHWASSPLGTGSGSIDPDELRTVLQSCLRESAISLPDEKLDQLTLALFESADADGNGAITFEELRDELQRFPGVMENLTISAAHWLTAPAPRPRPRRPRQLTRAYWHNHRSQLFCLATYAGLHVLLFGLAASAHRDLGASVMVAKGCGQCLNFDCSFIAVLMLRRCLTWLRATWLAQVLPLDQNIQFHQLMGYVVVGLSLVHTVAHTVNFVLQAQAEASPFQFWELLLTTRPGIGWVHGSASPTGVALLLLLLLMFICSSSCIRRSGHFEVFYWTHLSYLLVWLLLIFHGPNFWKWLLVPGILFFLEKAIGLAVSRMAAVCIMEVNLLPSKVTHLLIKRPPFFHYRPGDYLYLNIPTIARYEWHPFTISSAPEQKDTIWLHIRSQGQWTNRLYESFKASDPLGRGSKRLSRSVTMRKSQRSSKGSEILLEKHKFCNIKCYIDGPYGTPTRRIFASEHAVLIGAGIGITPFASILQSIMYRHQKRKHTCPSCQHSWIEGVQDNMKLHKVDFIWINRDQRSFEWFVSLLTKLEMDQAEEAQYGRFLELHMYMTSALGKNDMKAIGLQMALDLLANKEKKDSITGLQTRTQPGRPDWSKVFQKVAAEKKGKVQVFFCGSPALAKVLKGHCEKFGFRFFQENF

[11] = A549 cell viability effects, profiling panel, calcein-AM fluorescence, 48 h, basal (AID 1162); conditions: higher = more signal; further: test concentration not given here
[12] = adipocyte viability effects, profiling panel, cell-based, 3T3-L1 adipocytes, calcein-AM fluorescence, 48 h, basal (AID 1163); conditions: 3T3-L1 adipocytes viability, higher = more signal; further: test concentration not given here
[13] = HepG2 cell viability effects, profiling panel, calcein-AM fluorescence, 48 h, basal (AID 1164); conditions: higher = more signal; further: test concentration not given here
[14] = MM1S cell viability effects, profiling panel, calcein-AM fluorescence, 48 h, basal (AID 1165); conditions: higher = more signal;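 further: viability of MM1S multiple myeloma cells under basal unstimulated conditions; test concentration not given here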
[15] = basal RPMI8226 viability, no added stimulus, profiling panel, cell-based, calcein-AM fluorescence, 48 h, PK04 Diversity Set (AID 1166); conditions: RPMI8226 myeloma viability, higher = more signal;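 further: cells grown under basal conditions without added stimulus; test concentration not given here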
[16] = basal HepG2 mitochondrial membrane potential changes, profiling panel, cell-based, JC-1 fluorescence, 24 h, 100 nL compound (AID 1167); conditions: higher = more signal; further: test concentration not given here
[17] = basal 3T3-L1 adipocyte mitochondrial potential changes, profiling panel, cell-based, JC-1 fluorescence, 3T3-L1 adipocytes, 24 h, 100 nL compound (AID 1168); conditions: JC-1 mitochondrial fluorescence, higher = more signal, called active from +8 up or from −8 down; further: test concentration not given here
[18] = basal RPMI8226 mitochondrial membrane potential changes, profiling panel, cell-based, JC-1 fluorescence, 24 h, 100 nL compound (AID 1169); conditions: RPMI8226 myeloma, JC-1 mitochondrial potential fluorescence, higher = more signal; further: test concentration not given here
[19] = basal MM1S mitochondrial membrane potential changes, profiling panel, cell-based, JC-1 fluorescence, 24 h, 100 nL compound (AID 1170); conditions: higher = more signal; further: test concentration not given here
[20] = A549 lung cancer cell viability effects, profiling panel, resazurin fluorescence, 24 h, PK04 Diversity Set (AID 1171); conditions: higher = more signal, called active from +8 up or from −8 down; further: test concentration not given here

Row | Structure (SMILES) | z-score [1] | composite z-score [2] | z-score [3] | z-score [4] | z-score [5] | z-score [6] | z-score [7] | z-score [8] | z-score [9] | z-score [10] | z-score [11] | z-score [12] | z-score [13] | z-score [14] | z-score [15] | z-score [16] | z-score [17] | z-score [18] | z-score [19] | z-score [20]
1 | CCOC(=O)C[C@H]1[C@H](OC(=O)c2ccc(C(=O)c3ccccc3)cc2)[C@@H](NC(=O)C2CCCCC2)c2cc(OCCCO)ccc2N1C(=O)c1ccccc1 | -1.01 (inactive) | 0.315 | 1.31 (inactive) | -0.889 (inactive) | -0.562 (inactive) | -0.23 (inactive) | -0.0118 | 0.469 (inactive) | 1.26 (inactive) | 1.77 | -0.195 | -0.589 | 0.431 | -1.21 | -0.681 | 1.4 | -0.355 (inactive) | 0.0249 | -0.0847 | 0.352 (inactive)
2 | O=C(CS)NCCCCCCNC(=O)[C@H]1C[C@H]2C(=O)N3CCC[C@H]3C(=O)N2[C@H]1c1cccc(OCCO)c1 | -1.17 (inactive) | 0.105 | 5.08 (inactive) | 0.331 (inactive) | -0.645 (inactive) | 0.253 (inactive) | 0.598 | 1.25 (inactive) | 0.799 (inactive) | 0.0469 | -0.464 | -0.966 | -0.0465 | -0.939 | 0.529 | -0.971 | -0.955 (inactive) | -0.127 | -0.285 | 0.388 (inactive)
3 | COC(=O)C[C@H]1O[C@]2(C(=O)N(Cc3ccccc3)c3ccc(NC(C)=O)cc32)[C@@H](C)[C@@H]1[Si](C)(C)c1ccc(OC)cc1 | -0.202 (inactive) | -0.179 | 2.19 (inactive) | 0.984 (inactive) | 0.659 (inactive) | 0.304 (inactive) | 0.186 | -0.0156 (inactive) | 0.288 (inactive) | 2.89 | -0.472 | 1.73 | 0.425 | 0.0926 | -2.57 | 0.0504 | 1.73 (inactive) | -0.0063 | 0.402 | -1.62 (inactive)
4 | CCOC(=O)[C@H]1C/C=C/C[C@H](C(=O)OCC)C(=O)O[C@H]2[C@@H](OC)O[C@H](CO)[C@@H](OC(=O)Nc3ccc4c(c3)OCO4)[C@@H]2OC1=O | 1.2 (inactive) | -0.0727 | 4.49 (inactive) | 1.81 (inactive) | -0.564 (inactive) | 1.73 (inactive) | 0.483 | -1.09 (inactive) | -0.854 (inactive) | -0.02 | -2.58 | -0.256 | -5 | -3.35 | -4.14 | -3.1 | 1.56 (inactive) | -0.975 | -1.75 | -5 (inactive)
5 | CC(c1ccccc1)C(O)C1C=CC2C(=O)NC(=O)C2N1Nc1ccccn1 (stereo not given) | -0.671 (inactive) | 0.314 | 0.887 (inactive) | 0.561 (inactive) | -0.255 (inactive) | 0.801 (inactive) | -0.8 | -0.479 (inactive) | -3.8 (inactive) | -1.79 | 0.405 | -0.309 | 0.925 | -0.275 | 0.291 | 0.0592 | -0.739 (inactive) | 0.568 | -0.533 | -0.81 (inactive)
6 | O=C(O)[C@H]1C[C@H]2C(=O)NCC(=O)N2[C@H]1c1ccc(O)cc1 | 1.55 (inactive) | -0.0171 | 2.81 (inactive) | 0.898 (inactive) | -2.6 (inactive) | 0.276 (inactive) | 0.586 | -1.99 (inactive) | -1.12 (inactive) | -0.575 | 1.14 | 0.108 | 0.752 | -2.55 | -0.593 | 2.37 | -0.262 (inactive) | -0.629 | -1.43 | 0.672 (inactive)
7 | CC(C)CNC(=O)[C@@H]1c2ccccc2C(=O)N(Cc2cc(C(F)(F)F)cc(C(F)(F)F)c2)[C@H]1c1ccc(CO)cc1 | 0.808 (inactive) | 0.197 | 1.52 (inactive) | 0.0238 (inactive) | 0.173 (inactive) | 0.379 (inactive) | 0.578 | 0.753 (inactive) | -0.815 (inactive) | 0.86 | 0.099 | 0.628 | -0.155 | 0.37 | -0.754 | 0.363 | -0.861 (inactive) | 0.428 | 1.25 | -0.0372 (inactive)
8 | CCCCC(CC)C(O)C1C=CC2C(=O)N(c3ccccc3)C(=O)C2N1Nc1ccccc1 (stereo not given) | -1.61 (inactive) | 0.448 | 1.1 (inactive) | -0.627 (inactive) | 2.18 (inactive) | -1.72 (inactive) | 1.14 | -2.98 (inactive) | -5.21 (inactive) | -5.76 | -0.5 | 0.0749 | -0.315 | -0.137 | -0.841 | -2.35 | 0.633 (inactive) | -0.48 | 0.00945 | -0.885 (inactive)
9 | CCOC(=O)C1=CCC(C(C)(C)C)N(S(=O)(=O)c2ccc(C)cc2)C1 (stereo not given) | -1.32 (inactive) | 0.0494 | 1.53 (inactive) | 0.768 (inactive) | 0.281 (inactive) | 0.289 (inactive) | -0.693 | -0.124 (inactive) | -1.21 (inactive) | 0.194 | -0.723 | -0.194 | -0.157 | -2.31 | -1.28 | -1 | 0.161 (inactive) | -0.1 | -0.562 | 0.613 (inactive)
